Measurements from PubChem BioAssay (NCI).
Values joined by “and” are separate entries in the source; they are usually repeats but may differ in a detail not shown here. Equal values may be shown once. About 83,000 compounds went through this panel and 20% of them were active in at least one assay; those are over-represented in the sample as a whole.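 The endpoint reported here, percent growth, reads 100 for growth as untreated, 0 for no net growth and -100 for all cells dead.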 Unmarked numbers belong to inactive results. Active and inactive are the calls of the source.

Tested on: ACHN renal
Test: NCI-60 one-dose screen, 48 h (100 = growth as untreated, 0 = no growth, -100 = all killed)
Conditions: 10 µM unless noted
Protocol: Growth inhibition of the ACHN human tumor cell line is measured as a screen for anti-cancer activity. Cells are grown in 96 well plates and exposed to the test compound for 48 hours. Compounds are tested at a single concentration, which is 10^-5 M for most compounds. The reported endpoint is percent growth (GI% or GIPRCNT), where numbers from 0 - 100% represent growth inhibition, and numbers from -100% - 0 represent cell death. For example, a value of 40 represents 60% growth inhibition. A value of 0 means no net growth occurred over the course of the experiment. A value of -40 indicates 40% of cells at the beginning of the experiment died by the end of the experiment. A value of -100 means all cells are dead at the end of the experiment.
NCI-60 Human Tumor Cell Lines Screen was performed using the standard one-dose NCI protocol, which is described in more detail at https://dtp.cancer.gov/discovery_development/nci-60/default.htm.
Compounds with GIPRCNT values below 10 were considered active. Activity score was based on GIPRCNT using the following formula: […]
Score is 0 for GIPRCNT values of 100 or above, 50 for GIPRCNT values of 0, and 100 for GIPRCNT values of -100.

Row | Structure (SMILES) | growth
1 | Clc1ccc(Nc2nc(Nc3ccc(Cl)cc3)nc(Nc3ccc(-c4cc(-c5cccc(Cl)c5)on4)cc3)n2)cc1 | 86.4%
2 | COc1ccc(/C=C2\COc3ccc(O)c(O)c3C2=O)c(OC)c1OC | 12.5%
3 | COc1cc(Cl)cc(-c2nn(C(=O)NS(=O)(=O)c3ccc(Cl)cc3)cc2-c2ccncc2)c1 | 80.6%
4 | Nc1ccc(-c2nc3ccc4[nH]ncc4c3c3c2CCCC3)cc1F | 11.6%
5 | COc1cc(-c2[nH]ncc2Nc2ccc(Cl)cc2)cc(OC)c1OC | 78.9%
6 | Clc1ccc2c(c1)N(c1ncnc3ccc(-c4cnc5[nH]ccc5c4)cc13)CC2 | 28.4%
7 | CC(C)=CCc1cc(O)c(O)c2oc3cc(O)cc(O)c3c(=O)c12 | 41.5%
8 | CCCCC#Cc1c(/C=C(\CCCC)SCC)n(C)c(=O)[nH]c1=O | 101%
9 | CCOC(=O)c1nnn(Cc2cc(=O)oc3c2ccc2ccccc23)c1C | 97.9%
10 | CCCCCCCCN(CCCCCCCC)CC(O)c1cc(Cl)ccc1OC (stereo not given) | 71.5%
11 | COc1ccc(/C(C)=C(\c2ccc(OCCN3CCOCC3)cc2)c2ccc(OC(=O)C3CCCCC3)cc2)cc1 | 98%
12 | Cc1cccc(Cc2cnc(NC(=O)CCCOc3ccc(Cl)cc3)s2)c1 | 12.1%
13 | O=C1C(c2c[nH]c3ccccc23)=C(c2coc3cc(Br)ccc23)C(=O)N1O | 110%
14 | Cc1ccc2[nH]c(=S)[nH]c(=O)c2c1 | 101%
15 | Nc1nc2ccccc2c2c(=O)c3ccc(Cl)cc3sc12 | 83.6%
16 | COc1cc(/C=C2\CCC/C(=C\c3cc(CN4CCCC4)c(O)c(OC)c3)C2=O)cc(CN2CCCC2)c1O | 48.2%
17 | OCCN1CCN(CC/C=C2\c3ccccc3Sc3ccc(Cl)cc32)CC1 | 58.5% and 71.1%
18 | COC(=O)c1[nH]nc(OC)c1C1(C(C#N)c2nc3ccccc3s2)CCCc2ccccc21 (stereo not given) | 89.1%
19 | O=C(/C=C/c1ccccc1)c1cccs1 | 100% and 110%
20 | CCC(=C(c1ccc(OCCCN(C)C)cc1)c1ccc(OCCCN(C)C)cc1)c1ccc(Cl)cc1 | -95.8% (active)

Row | Structure (SMILES) | growth
21 | N#CC1=C(N)Oc2c(sc3c(Br)cccc23)C1c1ccccn1 (stereo not given) | 47.3%
22 | O=[N+]([O-])c1ccc(S(=O)Cc2ccccc2)c([N+](=O)[O-])c1 (stereo not given) | -58.6% (active) and -91.6% (active)
23 | CN(C)C(=O)c1cc2cnc(Nc3ccc(-c4csc5c(=S)cc(N6CCOCC6)oc45)cc3)nc2n1C1CCCC1 | 6.64% (active)
24 | c1ccc(-c2cc(-c3cc(-c4ccccc4)on3)no2)cc1 | -3.89% (active)
25 | COC(=O)/C=C1/SC(=Nc2ccc([N+](=O)[O-])cc2)N(CCc2c[nH]c3ccccc23)C1=O | 64.6%
26 | CCCO/N=C/c1ccccn1 | 104% and 100%
27 | COc1ccc(C(=O)N/N=C/c2ccc(O)cc2O)cc1Nc1ccnc(C(F)(F)F)c1 | 35.8%
28 | N#Cc1c(-c2cccc(F)c2)cc(-c2cccnc2)[nH]c1=O | 101%
29 | CN1CCN(CCCN2c3ccccc3Sc3ccc(Cl)cc32)CC1 | 62.9% and 85.2%
30 | Nc1nc2c(s1)CCc1cn(S(=O)(=O)c3ccccc3)cc1-2 | 95.9% and 101%
31 | C=CCOc1ccc(/C=C2\SC(=S)N(CCc3ccc(O)cc3)C2=O)cc1 | 94%
32 | CCCNNC(=O)/C=C/c1ccc(CNCCc2c(C)[nH]c3ccccc23)cc1 | -15.4% [2.5 µM] (active)
33 | O=C(Oc1ccc(CO[N+](=O)[O-])cc1)c1ccccc1 | -84.7% (active)
34 | Nc1ccc(S(=O)(=O)c2ccc(N)cc2)cc1 | 96.9% and 110%
35 | Cc1cccc(-c2nnc(SCC(=O)Nc3ncc(Cc4ccccc4)s3)n2N2C(=O)CSC2=S)c1 | 43.8%
36 | C=C(C)[C@@H]1CC[C@]2(C(=O)N3CCN(C)CC3)CC[C@]3(C)[C@H](CC[C@@H]4[C@@]5(C)CC(CCCNC(C)=O)(CCCNC(C)=O)[C@H](OC(C)=O)C(C)(C)[C@@H]5CC[C@]43C)[C@@H]12 | 101%
37 | CCOC(=O)c1nc2c3ccccc3cnn2c1C(=O)c1ccc(OC)cc1 | 100%
38 | CCN(CC)CCOc1ccc(/C(=C(\Cl)c2ccccc2)c2ccccc2)cc1 | 52.8% and 81.3%
39 | COc1cc2nc3cc([N+](=O)[O-])ccc3c(NCCNCC(C)(C)O)c2cc1OC | 6.39% (active)
40 | O=C1C(Nc2ccc(Cl)cc2)=C(I)C(=O)c2ncccc21 | -98.8% (active)
